Reference: the supplement of paper PMC11732987, “Enantioselective OTUD7B fragment discovery through chemoproteomics screening and high-throughput optimisation” (Communications Chemistry, 2025)
A number with no mark means an inactive call.

Columns and labels:
Assay in all cases: log2 ratio of Biotin-Ahx-Ub-VS probe labelling (fragment/DMSO); higher = less target engagement (more negative = stronger competition), active = hit call of the paper (q ≤ 0.05, log2 ratio ≤ -1)
Conditions in all cases: compound concentration: 200 uM; treatment time: 3 h
[1] = molecular target: T1, ALG13 (UniProt Q9NP73)
T1 sequence (whole entry): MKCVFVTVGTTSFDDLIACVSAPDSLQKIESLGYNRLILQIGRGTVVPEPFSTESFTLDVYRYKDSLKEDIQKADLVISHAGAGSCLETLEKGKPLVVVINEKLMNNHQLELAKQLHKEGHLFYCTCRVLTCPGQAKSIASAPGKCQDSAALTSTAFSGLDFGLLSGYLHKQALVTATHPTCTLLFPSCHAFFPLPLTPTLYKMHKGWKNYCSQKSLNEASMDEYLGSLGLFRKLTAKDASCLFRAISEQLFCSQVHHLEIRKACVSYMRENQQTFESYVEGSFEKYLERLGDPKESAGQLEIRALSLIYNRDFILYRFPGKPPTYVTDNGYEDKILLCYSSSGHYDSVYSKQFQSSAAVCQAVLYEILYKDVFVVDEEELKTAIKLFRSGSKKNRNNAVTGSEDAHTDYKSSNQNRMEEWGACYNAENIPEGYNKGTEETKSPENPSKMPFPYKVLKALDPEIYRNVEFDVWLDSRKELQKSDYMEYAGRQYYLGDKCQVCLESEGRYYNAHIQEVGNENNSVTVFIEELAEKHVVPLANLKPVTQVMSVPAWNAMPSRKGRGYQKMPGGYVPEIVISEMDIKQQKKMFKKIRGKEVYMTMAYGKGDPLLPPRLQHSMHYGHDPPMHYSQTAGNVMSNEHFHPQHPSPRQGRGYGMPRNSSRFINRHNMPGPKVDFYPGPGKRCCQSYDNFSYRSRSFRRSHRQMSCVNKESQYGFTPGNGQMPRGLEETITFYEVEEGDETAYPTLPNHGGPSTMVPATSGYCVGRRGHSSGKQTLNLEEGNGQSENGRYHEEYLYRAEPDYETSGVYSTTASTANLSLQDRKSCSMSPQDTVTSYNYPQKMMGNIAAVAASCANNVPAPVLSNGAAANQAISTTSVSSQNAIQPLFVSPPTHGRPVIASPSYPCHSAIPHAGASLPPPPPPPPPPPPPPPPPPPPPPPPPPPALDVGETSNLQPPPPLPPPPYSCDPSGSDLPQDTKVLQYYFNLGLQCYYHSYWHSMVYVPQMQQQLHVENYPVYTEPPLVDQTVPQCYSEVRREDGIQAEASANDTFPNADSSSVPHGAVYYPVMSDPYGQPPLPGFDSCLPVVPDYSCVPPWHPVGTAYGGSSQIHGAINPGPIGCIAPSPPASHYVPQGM
Outline: (§1)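 Fragment (200 µM) or vehicle was incubated for 3 h with triplicate HEK293T lysate samples of 495 µg, which were then treated with Biotin-Ahx-Ub-VS at 0.5 µM final for 1 h. Labelled DUBs were enriched on NeutrAvidin, digested with LysC and trypsin, and analysed by diaPASEF LC-MS/MS. Values are average log2 fragment/vehicle ratios from an unpaired t-test on global-median-normalised Spectronaut label-free quantities, using proteins with ≥2 unique peptides.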

[2] = molecular target: ATXN3 (UniProt P54252)
ATXN3, sequence (P54252 whole entry): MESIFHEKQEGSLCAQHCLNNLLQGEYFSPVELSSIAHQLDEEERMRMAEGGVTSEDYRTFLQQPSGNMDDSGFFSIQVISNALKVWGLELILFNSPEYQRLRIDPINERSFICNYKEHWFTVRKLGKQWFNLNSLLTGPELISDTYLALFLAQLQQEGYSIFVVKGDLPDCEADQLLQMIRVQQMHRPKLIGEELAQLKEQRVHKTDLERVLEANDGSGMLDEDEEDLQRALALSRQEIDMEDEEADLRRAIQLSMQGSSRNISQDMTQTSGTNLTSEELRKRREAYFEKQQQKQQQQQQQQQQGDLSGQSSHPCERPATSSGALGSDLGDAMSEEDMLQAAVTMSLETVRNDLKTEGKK
Outline: as §1

[3] = molecular target: T2, BAP1 (UniProt Q92560)
T2 sequence (whole entry): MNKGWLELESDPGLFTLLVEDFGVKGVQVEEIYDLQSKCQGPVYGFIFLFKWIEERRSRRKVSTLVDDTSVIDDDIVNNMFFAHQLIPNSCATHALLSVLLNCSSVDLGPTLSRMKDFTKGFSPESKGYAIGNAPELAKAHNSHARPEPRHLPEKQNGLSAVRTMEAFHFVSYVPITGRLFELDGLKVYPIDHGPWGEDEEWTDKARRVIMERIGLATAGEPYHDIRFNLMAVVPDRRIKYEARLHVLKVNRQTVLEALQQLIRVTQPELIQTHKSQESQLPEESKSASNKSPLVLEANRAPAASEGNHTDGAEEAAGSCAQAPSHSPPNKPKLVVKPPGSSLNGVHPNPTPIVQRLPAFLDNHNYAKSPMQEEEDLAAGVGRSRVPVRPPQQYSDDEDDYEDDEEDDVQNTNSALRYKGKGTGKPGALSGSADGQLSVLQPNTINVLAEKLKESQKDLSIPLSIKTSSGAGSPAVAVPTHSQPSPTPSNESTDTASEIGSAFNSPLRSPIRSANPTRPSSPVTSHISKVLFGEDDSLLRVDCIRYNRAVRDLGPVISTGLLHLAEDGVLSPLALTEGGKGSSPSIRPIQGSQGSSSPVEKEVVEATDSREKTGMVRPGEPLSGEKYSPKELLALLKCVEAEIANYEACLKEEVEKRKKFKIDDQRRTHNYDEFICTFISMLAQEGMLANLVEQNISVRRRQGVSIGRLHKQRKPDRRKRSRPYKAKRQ
Outline: as §1

[4] = molecular target: EIF3F (UniProt O00303)
EIF3F, sequence (O00303 whole entry): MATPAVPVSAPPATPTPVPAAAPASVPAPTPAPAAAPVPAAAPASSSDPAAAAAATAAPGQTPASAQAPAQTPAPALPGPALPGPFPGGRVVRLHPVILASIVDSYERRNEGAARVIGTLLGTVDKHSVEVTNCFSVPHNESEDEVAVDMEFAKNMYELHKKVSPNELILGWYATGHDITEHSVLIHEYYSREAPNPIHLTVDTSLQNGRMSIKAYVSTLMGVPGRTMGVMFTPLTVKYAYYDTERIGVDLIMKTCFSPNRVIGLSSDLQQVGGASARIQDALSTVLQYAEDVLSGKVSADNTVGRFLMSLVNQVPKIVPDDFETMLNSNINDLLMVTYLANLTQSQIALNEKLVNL
Outline: as §1

[5] = molecular target: EIF3H (UniProt O15372)
EIF3H, sequence (O15372 whole entry): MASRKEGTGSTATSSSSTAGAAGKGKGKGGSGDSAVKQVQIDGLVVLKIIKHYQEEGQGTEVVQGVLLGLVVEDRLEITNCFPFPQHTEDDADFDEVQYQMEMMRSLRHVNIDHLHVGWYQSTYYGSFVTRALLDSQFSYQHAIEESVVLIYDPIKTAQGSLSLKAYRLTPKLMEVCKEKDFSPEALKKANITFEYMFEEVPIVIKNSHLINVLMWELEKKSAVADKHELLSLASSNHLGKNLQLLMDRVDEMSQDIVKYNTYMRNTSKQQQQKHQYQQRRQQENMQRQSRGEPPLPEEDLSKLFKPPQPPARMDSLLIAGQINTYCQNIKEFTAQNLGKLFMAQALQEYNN
Outline: as §1

[6] = molecular target: T3, FAM105A (UniProt Q9NUU6)
T3 sequence (whole entry): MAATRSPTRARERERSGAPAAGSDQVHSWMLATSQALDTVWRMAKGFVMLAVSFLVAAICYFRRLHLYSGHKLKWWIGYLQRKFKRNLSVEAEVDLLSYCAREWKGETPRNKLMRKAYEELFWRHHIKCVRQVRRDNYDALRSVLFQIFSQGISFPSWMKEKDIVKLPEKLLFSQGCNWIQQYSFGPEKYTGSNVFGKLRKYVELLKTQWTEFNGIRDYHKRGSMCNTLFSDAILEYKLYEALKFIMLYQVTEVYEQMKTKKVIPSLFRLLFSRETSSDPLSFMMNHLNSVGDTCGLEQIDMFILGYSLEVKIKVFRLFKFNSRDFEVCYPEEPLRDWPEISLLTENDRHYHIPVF
Outline: as §1

[7] = molecular target: OTUB1 (UniProt Q96FW1)
OTUB1, sequence (Q96FW1 whole entry): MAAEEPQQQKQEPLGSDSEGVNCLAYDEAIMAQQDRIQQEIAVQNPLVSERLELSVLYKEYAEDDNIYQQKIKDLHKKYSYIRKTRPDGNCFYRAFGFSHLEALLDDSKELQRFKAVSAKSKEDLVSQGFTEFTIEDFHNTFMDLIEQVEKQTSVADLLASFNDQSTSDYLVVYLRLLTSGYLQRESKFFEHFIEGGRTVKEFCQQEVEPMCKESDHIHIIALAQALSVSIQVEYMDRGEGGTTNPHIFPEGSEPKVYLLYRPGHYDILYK
Outline: as §1

[8] = molecular target: T4, OTUD4 (UniProt Q01804)
T4 sequence (whole entry): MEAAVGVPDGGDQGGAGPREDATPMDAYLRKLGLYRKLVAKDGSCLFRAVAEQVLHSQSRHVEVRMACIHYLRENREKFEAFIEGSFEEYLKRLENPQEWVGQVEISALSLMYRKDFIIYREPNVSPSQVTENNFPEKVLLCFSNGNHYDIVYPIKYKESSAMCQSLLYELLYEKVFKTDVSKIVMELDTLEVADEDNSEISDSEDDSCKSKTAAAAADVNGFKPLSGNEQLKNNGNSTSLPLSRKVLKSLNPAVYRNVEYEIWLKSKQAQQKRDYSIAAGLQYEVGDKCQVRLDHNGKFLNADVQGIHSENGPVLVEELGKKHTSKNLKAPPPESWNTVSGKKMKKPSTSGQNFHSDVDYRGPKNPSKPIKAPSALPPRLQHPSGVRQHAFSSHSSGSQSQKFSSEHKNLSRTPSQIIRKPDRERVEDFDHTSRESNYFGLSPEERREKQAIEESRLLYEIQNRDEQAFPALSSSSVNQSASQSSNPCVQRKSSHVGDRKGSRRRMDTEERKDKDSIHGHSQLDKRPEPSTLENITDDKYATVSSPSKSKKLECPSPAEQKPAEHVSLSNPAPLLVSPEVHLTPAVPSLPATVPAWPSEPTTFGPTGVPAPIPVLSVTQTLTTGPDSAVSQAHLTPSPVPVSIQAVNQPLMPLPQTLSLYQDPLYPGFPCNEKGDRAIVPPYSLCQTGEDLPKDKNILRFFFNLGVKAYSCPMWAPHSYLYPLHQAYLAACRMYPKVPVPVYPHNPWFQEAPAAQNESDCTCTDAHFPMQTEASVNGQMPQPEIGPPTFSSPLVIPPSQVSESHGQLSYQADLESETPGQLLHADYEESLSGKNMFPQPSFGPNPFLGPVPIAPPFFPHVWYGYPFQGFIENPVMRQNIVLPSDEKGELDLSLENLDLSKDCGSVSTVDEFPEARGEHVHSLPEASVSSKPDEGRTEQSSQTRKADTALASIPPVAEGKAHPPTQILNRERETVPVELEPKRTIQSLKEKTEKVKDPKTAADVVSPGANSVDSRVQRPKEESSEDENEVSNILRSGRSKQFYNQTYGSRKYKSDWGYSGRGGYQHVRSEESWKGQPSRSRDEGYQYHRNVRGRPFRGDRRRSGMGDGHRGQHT
Outline: as §1

[9] = molecular target: T5, OTUD5 (UniProt Q96G74)
T5 sequence (whole entry): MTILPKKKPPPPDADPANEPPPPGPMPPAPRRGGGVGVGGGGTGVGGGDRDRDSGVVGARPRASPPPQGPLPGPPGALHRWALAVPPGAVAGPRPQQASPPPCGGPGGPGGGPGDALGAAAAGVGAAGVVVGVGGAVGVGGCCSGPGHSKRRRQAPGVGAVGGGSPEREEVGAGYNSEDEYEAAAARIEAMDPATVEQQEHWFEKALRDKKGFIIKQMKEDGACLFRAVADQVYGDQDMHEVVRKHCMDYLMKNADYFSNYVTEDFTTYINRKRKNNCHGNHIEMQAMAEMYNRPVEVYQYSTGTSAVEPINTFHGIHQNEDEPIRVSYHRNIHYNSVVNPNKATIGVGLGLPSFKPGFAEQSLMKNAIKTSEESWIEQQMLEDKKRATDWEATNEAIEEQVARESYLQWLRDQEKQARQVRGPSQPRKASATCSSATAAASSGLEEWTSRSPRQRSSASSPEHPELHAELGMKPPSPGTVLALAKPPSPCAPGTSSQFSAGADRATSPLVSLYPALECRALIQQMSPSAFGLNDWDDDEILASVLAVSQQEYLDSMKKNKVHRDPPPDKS
Outline: as §1

Compound: Cl.O=C(CCl)NCCc1ncc(F)cc1F
- log2 ratio of Biotin-Ahx-Ub-VS probe labelling [1]: 0.103
- log2 ratio of Biotin-Ahx-Ub-VS probe labelling [2]: -0.404
- log2 ratio of Biotin-Ahx-Ub-VS probe labelling [3]: -1.21 (active)
- log2 ratio of Biotin-Ahx-Ub-VS probe labelling [4]: -0.289
- log2 ratio of Biotin-Ahx-Ub-VS probe labelling [5]: 0.21
- log2 ratio of Biotin-Ahx-Ub-VS probe labelling [6]: 0.131
- log2 ratio of Biotin-Ahx-Ub-VS probe labelling [7]: -0.111
- log2 ratio of Biotin-Ahx-Ub-VS probe labelling [8]: -0.506
- log2 ratio of Biotin-Ahx-Ub-VS probe labelling [9]: -0.474
